Assay results published in PubChem BioAssay (NCATS).
Several values for one entry are separate records, joined by “and”; a condition that tells them apart may be missing. Equal values may be shown once. Inconclusive results are not listed. Activity calls are given as the source filed them. Calls come from the whole dose curve; as a rule, active = well fitted curve in the direction sought with a large enough effect; inconclusive = small, poorly fitted or top-dose-only effect, or another doubt; inactive = no such curve, though single readings can be large; an effect the other way counts as inactive or inconclusive.

assay: qHTS of pediatric cancer cell lines to identify multiple opportunities for drug repurposing: Confirmatory screen for SK-N-MC cells (AID 1347111); conditions: SK-N-MC cell viability; series mostly up to 45.9 µM;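 note: cells exposed to compound for 48 h before the readout; nearly all actives have a fitted effect of over 70% in size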
Procedure, shortened: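 Metabolically active cells were quantified by ATP-dependent luminescence (CellTiter-Glo, 15 min at room temperature) following 48 h treatment. Cells had been plated at 500-1,000 per well and settled for 5 h beforehand.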
Potency is the fitted concentration of half-maximal effect.

Compound	Potency
Nc1nc(=S)c2[nH]cnc2[nH]1	11.7 µM (active) and 7.37 µM (active)
Nc1nc(N)nc(-c2cc(Cl)ccc2Cl)n1	1.17 µM (active)
Nc1nc(N)c2nc(CNc3ccc(C(=O)NC(CCC(=O)O)C(=O)O)cc3)cnc2n1 (stereo unspecified)	0.329 µM (active)
COc1nc(N)nc2c1ncn2[C@@H]1O[C@H](CO)[C@@H](O)[C@@H]1O	2.93 µM (active)
Cn1nnc2c(C(N)=O)ncn2c1=O	inactive
COC(=O)Nc1nc2ccc(Sc3ccccc3)cc2[nH]1	1.04 µM (active)
CCc1c2c(nc3ccc(OC(=O)N4CCC(N5CCCCC5)CC4)cc13)-c1cc3c(c(=O)n1C2)COC(=O)[C@]3(O)CC	0.737 µM (active)
Oc1c(Cl)cc(Cl)c2cccnc12	13.1 µM (active)
CC1CC2C3CCC4=CC(=O)C=C[C@]4(C)[C@@]3(F)[C@@H](O)C[C@]2(C)[C@@]1(O)C(=O)CO (stereo partly specified)	inactive
COc1cc(NCc2ccc3nc(N)nc(N)c3c2C)cc(OC)c1OC	0.657 µM (active)
COc1cc2nc(N3CCCN(C)CC3)nc(NC3CCN(Cc4ccccc4)CC3)c2cc1OC	3.69 µM (active)
O=C(NCC1CN(c2ccc(N3CCOCC3=O)cc2)C(=O)O1)c1ccc(Cl)s1 (stereo unspecified)	2.93 µM (active)

assay: qHTS of pediatric cancer cell lines to identify multiple opportunities for drug repurposing: Confirmatory screen for BT-12 cells (AID 1347112); conditions: BT-12 rhabdoid tumor cells, viability; series mostly up to 45.9 µM; note: nearly all actives have a fitted effect of over 55% in size
Procedure, shortened: (§1)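 Cells (500-1,000/well) in growth media were settled 5 h at 37 degrees C, then given compounds for 48 h. Viability was read as CellTiter-Glo luminescence. Primary runs used MIPE at 11 points (0.78 nM-46 µM) and NPC at 8 points (0.59 nM-46 µM); follow-ups used 11 points.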

Compound	Potency
COC(=O)Nc1nc2ccc(C(=O)c3ccccc3)cc2[nH]1	4140 nM (active)
Nc1nc(N)nc(-c2cc(Cl)ccc2Cl)n1	inactive
Nc1nc(N)c2nc(CNc3ccc(C(=O)NC(CCC(=O)O)C(=O)O)cc3)cnc2n1 (stereo unspecified)	928 nM (active)
N=C(N)c1ccc(OCCCCCOc2ccc(C(=N)N)cc2)cc1	3290 nM (active)
Cn1nnc2c(C(N)=O)ncn2c1=O	inactive
CC1CC2C3CCC4=CC(=O)C=C[C@]4(C)[C@@]3(F)[C@@H](O)C[C@]2(C)[C@@]1(O)C(=O)CO (stereo partly specified)	inactive
CNNCc1ccc(C(=O)NC(C)C)cc1	inactive
COc1cc(NCc2ccc3nc(N)nc(N)c3c2C)cc(OC)c1OC	3290 nM (active)

assay: qHTS of pediatric cancer cell lines to identify multiple opportunities for drug repurposing: Confirmatory screen for DAOY cells (AID 1347114); conditions: DAOY medulloblastoma cells viability, cytotoxicity qHTS; series mostly up to 45.9 µM; note: nearly all actives have a fitted effect of over 65% in size
Procedure, shortened: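 Viability measured as metabolically active cells via CellTiter-Glo luminescence following 48 hours of compound exposure, 11-point dilutions in confirmatory testing. 500-1,000 cells/well plated 5 hours before dosing; controls were DMSO and 2.3 µM bortezomib.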

Compound	Potency
Nc1nc(=S)c2[nH]cnc2[nH]1	2.61 µM (active) and 1.47 µM (active)
COC(=O)Nc1nc2ccc(C(=O)c3ccccc3)cc2[nH]1	928 nM (active)
Nc1nc(N)nc(-c2cc(Cl)ccc2Cl)n1	inactive
N=C(N)c1ccc(OCCCCCOc2ccc(C(=N)N)cc2)cc1	14700 nM (active)
COc1nc(N)nc2c1ncn2[C@@H]1O[C@H](CO)[C@@H](O)[C@@H]1O	inactive
Cn1nnc2c(C(N)=O)ncn2c1=O	inactive
COC(=O)Nc1nc2ccc(Sc3ccccc3)cc2[nH]1	928 nM (active)
CC1CC2C3CCC4=CC(=O)C=C[C@]4(C)[C@@]3(F)[C@@H](O)C[C@]2(C)[C@@]1(O)C(=O)CO (stereo partly specified)	inactive
CNNCc1ccc(C(=O)NC(C)C)cc1	inactive
COc1cc(NCc2ccc3nc(N)nc(N)c3c2C)cc(OC)c1OC	inactive
COc1cc2nc(N3CCCN(C)CC3)nc(NC3CCN(Cc4ccccc4)CC3)c2cc1OC	inactive
O=C(NCC1CN(c2ccc(N3CCOCC3=O)cc2)C(=O)O1)c1ccc(Cl)s1 (stereo unspecified)	inactive

assay: qHTS of pediatric cancer cell lines to identify multiple opportunities for drug repurposing: Confirmatory screen for NB-EBc1 cells (AID 1347115); conditions: NB-EBc1 neuroblastoma cells, viability (cytotoxicity); series mostly up to 45.9 µM;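 note: cells exposed to compound for 48 h before the viability read; nearly all actives have a fitted effect of over 45% in size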
Procedure, shortened: as §1

Compound	Potency
Nc1nc(=S)c2[nH]cnc2[nH]1	2610 nM (active)
COc1nc(N)nc2c1ncn2[C@@H]1O[C@H](CO)[C@@H](O)[C@@H]1O	inactive
Cn1nnc2c(C(N)=O)ncn2c1=O	inactive
CCc1c2c(nc3ccc(OC(=O)N4CCC(N5CCCCC5)CC4)cc13)-c1cc3c(c(=O)n1C2)COC(=O)[C@]3(O)CC	737 nM (active)
Oc1c(Cl)cc(Cl)c2cccnc12	18500 nM (active)
CC1CC2C3CCC4=CC(=O)C=C[C@]4(C)[C@@]3(F)[C@@H](O)C[C@]2(C)[C@@]1(O)C(=O)CO (stereo partly specified)	inactive
CNNCc1ccc(C(=O)NC(C)C)cc1	inactive
COc1cc2nc(N3CCCN(C)CC3)nc(NC3CCN(Cc4ccccc4)CC3)c2cc1OC	inactive
O=C(NCC1CN(c2ccc(N3CCOCC3=O)cc2)C(=O)O1)c1ccc(Cl)s1 (stereo unspecified)	inactive
